# Values of other authors, collected in PubChem BioAssay AID977610.
# Screen size: about 3,600 compounds; about 3,600 (100%) were called active. No cut-off is given here; in the data, nearly all actives have Ki up to about 18000 µM. So high a share suggests a set chosen from earlier hits. This is one part of the list.
# Test: PubChem AID 977610
# Conditions: PDB protein-ligand complexes, literature Ki
# [1] = protein: type II dehydroquinase dehydratase from Mycobacterium tuberculosis, PDB entry 4kiw unless noted
smiles,measurement,setting,value
O=C(O)c1cc(NCc2cccc([N+](=O)[O-])c2)cc(C(=O)O)c1,Ki,[1],7.5 µM (active)
O=C(O)c1cc(O)c(O)c(Oc2cccc([N+](=O)[O-])c2)c1,Ki,[1],"50 µM [protein: type II dehydroquinase dehydratase from Mycobacterium tuberculosis, PDB entry 4kij] (active)"
O=C(O)c1cc(OCc2cccc([N+](=O)[O-])c2)cc(C(=O)O)c1,Ki,[1],"140 µM [protein: type II dehydroquinase dehydratase from Mycobacterium tuberculosis, PDB entry 4kiu] (active)"
CCC(CC)O[C@@H]1C=C(C(=O)O)C[C@H](N)[C@H]1NC(C)=O,Ki,"protein: Neuraminidase from the B/Lyon/CHU/15.216/2011 virus, PDB entry 4cpy",0.491 µM (active)
same,Ki,"protein: Neuraminidase, PDB entry 4gzp",0.0143 µM (active)
CCC(CC)O[C@@H]1CC(C(=O)O)C[C@H](N)[C@H]1NC(C)=O (some centres undefined),Ki,[1],"0.017 µM [protein: neuraminidase, PDB entry 4gzt] (active)"
O[C@@H]1[C@@H](O)[C@H](O)[C@]2(O)CC[C@H]1N2,Ki,[1],"4600 µM [protein: Beta-glucosidase 1, PDB entry 4iie] (active)"
O=C(O)CCCC(=O)O,Ki,[1],"30000 µM [protein: Delta-1-pyrroline-5-carboxylate dehydrogenase, mitochondrial, PDB entry 4lh3] (active)"
O=C(O)C(O)(C(F)(F)F)C(F)(F)F,Ki,[1],"27 µM [protein: Mandelate racemase, PDB entry 4fp1] (active)"
O=C(CO)[C@@H](O)[C@H](O)CF,Ki,[1],"25 µM [protein: XYLULOSE KINASE, PDB entry 4bc5] (active)"
CC(C)CN(C[C@@H](O)[C@H](Cc1ccccc1)NC(=O)O[C@H]1CO[C@H]2OCC(F)(F)[C@H]21)S(=O)(=O)c1ccc(N)cc1,Ki,[1],"5.8e-06 µM [protein: HIV-1 Protease, PDB entry 4u8w] (active)"
C[C@](COC(=O)Cc1ccccc1)([C@@H](Nc1c(C=O)cc2ccccn12)C(=O)O)S(=O)O,Ki,[1],"0.042 µM [protein: Beta-lactamase SHV-1, PDB entry 4gd6] (active)"
OC(c1ccc(Cl)s1)(c1ccc(Cl)s1)[C@H]1CN2CCC1CC2,Ki,[1],"0.36 µM [protein: Choline kinase alpha, PDB entry 4da5] (active)"
CC(=O)N[C@H](Cc1ccccc1)P(O)O,Ki,[1],"10 µM [protein: Serine protease splA, PDB entry 3ufa] (active)"
CN(C)C[C@@H](c1ccc(O)cc1)C1(O)CCCCC1,Ki,[1],"235 µM [protein: Transporter(delta13 mutant), PDB entry 4mm7] (active)"
O=C(O)C[C@@]12O[C@H]3C=CCN[C@H]3[C@@H]1C(=O)N[C@H]2C(=O)O,Ki,[1],"210 µM [protein: Glutamate receptor 2, PDB entry 4isu] (active)"
Nc1cccc(F)c1C(=O)O,Ki,[1],"34 µM [protein: Mycobacterium tuberculosis anthranilate phosphoribosyl transferase, PDB entry 4owo] (active)"
Nc1c(F)cccc1C(=O)O,Ki,[1],"1090 µM [protein: Mycobacterium tuberculosis anthranilate phosphoribosyl transferase, PDB entry 4owm] (active)"
Cc1ncc(CO[P+](O)(O)O)c(CN=Nc2nc3ccccc3s2)c1O,Ki,[1],"10.4 µM [protein: Mycobaterium tuberculosis transaminase BioA, PDB entry 4mqp] (active)"
O[C@H]1[C@H](O)[C@@H](O)CN2CC[C@H](O)[C@H]12,Ki,[1],"6.6 µM [protein: Beta-glucosidase 1, PDB entry 4iif] (active)"
Nc1cc(F)ccc1C(=O)O,Ki,[1],"380 µM [protein: Mycobacterium tuberculosis anthranilate phosphoribosyl transferase, PDB entry 4n8q] (active)"
Nc1ccc(F)cc1C(=O)O,Ki,[1],"60 µM [protein: Mycobacterium tuberculosis anthranilate phosphoribosyl transferase, PDB entry 4own] (active)"
Nc1nc(-c2ccc(Cc3ccccc3)cc2)cs1,Ki,[1],"2 µM [protein: Human Leukotriene A4 Hydrolase, PDB entry 4l2l] (active)"
CCCCSC[C@H]1CN(Cc2c[nH]c3c(N)ncnc23)C[C@@H]1O,Ki,[1],"1.5e-06 µM [protein: 5'-methylthioadenosine/S-adenosylhomocysteine nucleosidase, PDB entry 4f3c] (active)"
